CDC25B CDK2 inh: primary biochemical HTRF screen for blockers of M-phase inducer phosphatase 2 binding to CDK2/cyclin A | P30305+P24941 | HTRF CDC25B-CDK2/CyclinA binding, anti-His/anti-Flag; hits give high values | z-score (concentration not given with the values) | 94,000 tested, 0.72% active; in the data active = z-score above about 3.2
HIV TAR-Tat: TAR RNA-Tat peptide displacers, HIV-1, primary screen, biochemical, FRET, FAM/TAMRA-labeled Tat; 100,000 tested, 0.6% active; HIV-1 TAR RNA, Tat peptide displacement FRET; hits give high values; z-score (no concentration beside the values); active = z-score of 3 or more in at least 2 runs
The depositor's hits bear a star; · = no result given. Most compounds without a hit are left out; they make up all but 0.9% or so of the library.

SMILES | CDC25B CDK2 inh | HIV TAR-Tat
Cn1c(=O)c(=O)n(C)c2cc(S(=O)(=O)N3CCCC3C(=O)N3CCc4ccccc43)ccc21 (stereo not given) | 0.12 | 2.33
CC(=O)Nc1nnc(SCc2cc(=O)n3nc(C4CC4)sc3n2)s1 | · | 0.58
N#CC1=C2SCN(c3ccc(F)cc3)CN2C(=O)CC1c1cccs1 (stereo not given) | 5.95* | 0.54
Cc1cc(-c2ccc(S(=O)(=O)N3CCc4ccccc4C3)s2)n[nH]1 | · | -0.03
Cc1csc2nc(CSc3ccccc3NS(=O)(=O)c3ccc(Cl)cc3)cc(=O)n12 | · | 0.64
O=C(O)c1cccc2cccc(C(=O)O)c12 | -1.33 | ·
Brc1ccc2c(c1)C1CC(c3cccs3)=NN1C1(CCCC1)O2 (stereo not given) | 1.33 | ·
CSc1ccccc1NC(=S)Nc1ccc(Cl)cc1 | -1.53 | ·
COc1cccc(C2CC(=O)N3CN(c4ccccc4F)CSC3=C2C#N)c1OC (stereo not given) | 4.18* | -0.9
CCCS(=O)(=O)N1CCCc2ccc(NS(=O)(=O)c3cc(F)ccc3F)cc21 | · | 7.25*
CC1CCCC(NC(=O)C2CCCN(c3ncnc4c3nc3n4CCCCC3)C2)C1C (stereo not given) | -0.25 | 0.79
O=C(Nc1ccc2c(c1)nc1n2CCN(C2CCCCC2)C1)c1ccco1 | 7.11* | 31.1*
O=C(CSc1nnc(-c2cccnc2)o1)NC1CCCC1 | 0.52 | 4.56*
COc1ccc(OC)c(NS(=O)(=O)c2cc(-c3cnc(C4CC4)o3)ccc2C)c1 | · | 0.14
COc1ccc(-c2n[nH]c3c2C(c2ccc(C(C)C)cc2)NC3=O)cc1 (stereo not given) | · | 1.29
CCCCCCCCCCCCCCCCCCN=C(C)N | 4.5* | ·
Cn1c(=O)n(Cc2ccccc2)c(=O)c2c1nc1n2CCN1c1ccc(F)cc1 | · | 1.6
Cn1c(=O)c2c(c3ccccc31)OC(=O)CC2c1ccco1 (stereo not given) | -0.48 | 14.2*
N#CC1=C2SCN(Cc3ccco3)CN2C(=O)CC1c1cccs1 (stereo not given) | 2.51 | 1.19
O=C(Cn1cnc(S(=O)(=O)N2CCOCC2)c1)N1CCc2ccccc2C1 | · | 0.06
CCOc1cc(C2NC(C(=O)O)CS2)ccc1OCc1ccc(C)cc1 (stereo not given) | -0.24 | ·
CCOC(=O)c1c(NC(=O)N2CCN(CC)CC2)sc2c1CC(C)(C)OC2 | -0.5 | 0.02
O=C(Nc1ccc(Br)cc1)N1CCSc2ncccc21 | · | 0.44
CCn1cc(C2CC(=O)N(c3ccccc3)C2=O)c2ccccc21 (stereo not given) | 0.39 | -0.53
CC1CCCCN1C(=O)CSc1nc(-c2ccco2)nc2cc(=O)[nH]n12 (stereo not given) | · | 1.22
SMILES | CDC25B CDK2 inh | HIV TAR-Tat
COc1ccccc1CNc1nc2c(S(=O)(=O)c3ccc(Cl)cc3)nnn2c2ccsc12 | · | -0.79
CCn1cc(C(=O)N2CCc3ccccc32)c(=O)c2cc(S(=O)(=O)N3CC(C)CC(C)C3)ccc21 (stereo not given) | -0.41 | 1.95
Cc1ccc(C)c(S(=O)(=O)Nc2ccc3oc(C)c(C(=O)O)c3c2)c1 | 0.27 | 14.3*
Cc1cc(C)c2oc(C(=O)Nc3sc4c(c3C(=O)NCc3ccco3)CCC4)cc(=O)c2c1 | -1.25 | -0.05
COC(=O)C1=C(OC(=O)CN2C(=O)CCC2=O)c2ccccc2S(=O)(=O)N1C(C)C | 6.34* | 0.12
Cc1ccc(-c2ccc(=O)[nH]n2)cc1S(=O)(=O)N(Cc1ccco1)CC1CCCO1 (stereo not given) | 1.12 | 0.95
COCCN1CCn2c(nc3cc(NC(=O)NC4CCCCC4)ccc32)C1 | 7.05* | -0.33
c1ccc2c(C3Nc4cccc5cccc(c45)N3)cccc2c1 | -1.24 | 8.22*
Cc1nn2c(=O)cc(CN(C)c3ccccc3)nc2s1 | · | 0.36
CNC(=O)c1c(NC(=O)c2ccc(S(=O)(=O)N(C)C)cc2)sc2c1CCC2 | · | -0.52
COCCOC(=O)c1c(C)oc2ccc(NS(=O)(=O)c3cc(C)ccc3C)cc12 | -3.5 | ·
CC(C)CCN1CSC2=C(C#N)C(c3ccc(F)cc3)CC(=O)N2C1 (stereo not given) | 5.02* | -0.59
CC(=O)Oc1ccc(C2Nc3ccc(C(=O)O)cc3C3C=CCC32)c(OC(C)=O)c1 (stereo not given) | 5.07* | ·
Cc1[nH]c(=O)[nH]c(=O)c1S(=O)(=O)Nc1ccc2oc(-c3ccncc3)nc2c1 | · | 6.21*
Cc1cc(=O)c2c(O)c3c(O)cc(O)c4c5c(O)cc(O)c6c(O)c7c(=O)cc(C)c8c1c2c(c34)c(c65)c78 | · | 7.83*
Oc1cc(O)c2c(c1)O[C@H](c1ccc(O)c(O)c1)[C@H](O)C2 | · | 24*
CC1CCN(c2ccc3nnc(CCC(=O)Nc4ccc5c(c4)OCO5)n3n2)CC1 | · | 0.44
Fc1ccc(-c2nnc3sc(CN4CCOCC4)cn23)cc1 | -0.08 | -0.26
C=CCOc1ccc(C2CC(=O)Nc3c2c(C)nn3-c2nncc(-c3ccc(C)cc3)n2)cc1 (stereo not given) | -2.04 | 2.86
O=C1CCN(c2cc(Nc3cccc(F)c3)c3c4c(onc24)-c2ccccc2C3=O)CC1 | 7.78* | 17.2*
COc1ccc2[nH]c3c(=O)n(CCCN(C)C4CCCCC4)cnc3c2c1 | 2.53 | 0.5
Nc1cccnc1Nc1ccccc1 | 3.3 | -4.84
Cc1ccc2c(=O)c(C(=O)c3ccc(F)cc3)c[nH]c2n1 | · | -1.97
Cc1ccc(CSc2nc3c(c(=O)[nH]2)C(c2cc(C)ccc2C)CC(=O)N3)cc1 (stereo not given) | -1.35 | 1.47
Nc1ccc(C(=O)O)cc1 | · | 1.62
SMILES | CDC25B CDK2 inh | HIV TAR-Tat
Cc1ccc(C(=O)c2cnc3cc4c(cc3c2N2CCC(C(N)=O)CC2)OCO4)cc1C | 2.69 | 17.4*
O=C1CC(c2ccc(O)c(O)c2)c2c(nc(SCc3ccccc3)[nH]c2=O)N1 (stereo not given) | 2.59 | 16.6*
O=C(O)c1cc(-c2ccccc2)nc2ccccc12 | -1.33 | 4.07
N#Cc1c(NC(=O)CSc2cc(-c3ccccc3)ncn2)sc2c1CCC2 | -1.46 | 0.76
CCOCCCNC(=O)C1CCN(c2nnc(-n3cccc3)s2)CC1 | 0.48 | 0.86
O=C(Oc1cc(OC(=O)c2ccccc2)c2c(c1)O[C@H](c1ccc(OC(=O)c3ccccc3)c(OC(=O)c3ccccc3)c1)[C@@H](OC(=O)c1ccccc1)C2)c1ccccc1 | · | -0.12
O=C(Cc1ccc(NC(=O)N2CCSc3ncccc32)cc1)Nc1ccc(Br)cc1 | 16.1* | 0.53
O=C1C=C(NCc2ccco2)CC(c2ccccc2)C1 (stereo not given) | -1.2 | 0.24
Cc1noc(C)c1C(=O)Nc1ccc2c(c1)C(=O)OC2 | -1.25 | ·
Cc1ccc2c(c1)-c1c(c(C(=O)NCc3ccc4c(c3)OCO4)nn1C)CS2 | · | 0.82
CN(C)S(=O)(=O)N(CC(=O)N1CCc2ccccc2C1)c1ccccc1 | -1.72 | 11*
O=C(c1cccs1)N1CCN(Cc2cc(=O)c3cccc(Cl)c3[nH]2)CC1 | · | -1.02
N#CC1=C2SCN(C3CCCCC3)CN2C(=O)CC1c1ccc(Br)cc1 (stereo not given) | -1.15 | -1.11
Cc1ccc(C(=O)c2cnc3cc4c(cc3c2N2CCC(C(N)=O)CC2)OCCO4)cc1C | -1.61 | 5.47

High-throughput results (PubChem BioAssay)
